Counter-ions that a name gives are not always drawn.
What was measured:
Conditions in all cases: incubation time: 27 h, anaerobic, 37 °C;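 for the amine columns active = adjusted P below 0.05 in both replicates with a change the same way and a mean fold change under 0.8 or over 1.25; inactive = the rest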
[1] = system: Clostridium sporogenes DSM 1664; assay: growth (OD595) fold change vs plate DMSO controls (fold change (ratio)); higher = more growth
Outline: (§1)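 The reported measure is growth: the fold change against the median of DMSO controls on the plate. Absorbance at 595 nm from anaerobic 96-well mGAM cultures grown for 27 h at 37 °C was blank-subtracted, corrected for background with 20 µM compound solutions in water, and converted to OD with a calibration factor of 5. Fold changes above 1.5 appear as NA, and values are the mean of 2 biological replicates.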

Escherichia coli IAI1 [2] = assay: as above
Outline: as §1

[3] = system: Klebsiella aerogenes DSM 30053; assay: as above
Outline: as §1

[4] = system: Ruminococcus gnavus DSM 108212; assay: as above
Outline: as §1

[5] = system: Klebsiella aerogenes DSM 30053; assay: fold change of Histamine concentration vs plate DMSO controls (fold change (ratio)); higher = more amine produced, active = hit call of the paper (significant change in both replicates, either direction)
Outline: (§2)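 Using LC–triple-quadrupole MS with dynamic MRM, amines were quantified against external calibration curves and corrected for drift within each batch. Samples were whole anaerobic mGAM cultures of four gut strains, grown 27 h at 37 °C from OD 0.1 before 1:1 dilution, extracted with cold acetonitrile/methanol containing 0.1% formic acid and centrifuged. Compounds were present at 20 µM final (sweeteners at 50 µM final). The numbers are fold changes versus plate DMSO controls, each the mean of 2 biological replicates.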

[6] = system: Clostridium sporogenes DSM 1664; assay: fold change of Tryptamine concentration vs plate DMSO controls (fold change (ratio)); higher = more amine produced, active = hit call of the paper (significant change in both replicates, either direction)
Outline: as §2

[7] = system: Ruminococcus gnavus DSM 108212; assay: as above
Outline: as §2

Escherichia coli IAI1 [8] = assay: fold change of Putrescine concentration vs plate DMSO controls (fold change (ratio)); higher = more amine produced, active = hit call of the paper (significant change in both replicates, either direction)
Outline: as §2

[9] = system: Klebsiella aerogenes DSM 30053; assay: as above
Outline: as §2

Escherichia coli IAI1 [10] = assay: fold change of Cadaverine concentration vs plate DMSO controls (fold change (ratio)); higher = more amine produced, active = hit call of the paper (significant change in both replicates, either direction)
Outline: as §2

[11] = system: Klebsiella aerogenes DSM 30053; assay: as above
Outline: as §2

[12] = system: Ruminococcus gnavus DSM 108212; assay: fold change of 2-Phenylethylamine concentration vs plate DMSO controls (fold change (ratio)); higher = more amine produced, active = hit call of the paper (significant change in both replicates, either direction)
Outline: as §2

Row | SMILES | growth [1] | growth (Escherichia coli IAI1 [2]) | growth [3] | growth [4] | fold change of Histamine concentration [5] | fold change of Tryptamine concentration [6] | fold change of Tryptamine concentration [7] | fold change of Putrescine concentration (Escherichia coli IAI1 [8]) | fold change of Putrescine concentration [9] | fold change of Cadaverine concentration (Escherichia coli IAI1 [10]) | fold change of Cadaverine concentration [11] | fold change of 2-Phenylethylamine concentration [12]
1 | CCN(CC)CCOC(=O)c1ccc(N)cc1 [Procaine hydrochloride] (20 µM) | 0.834 | 1.24 | 1.08 | 1.23 | 0.974 (inactive) | 1.04 (inactive) | 1.04 (inactive) | 1.16 (inactive) | 1.03 (inactive) | 0.979 (inactive) | 1.01 (inactive) | 0.992 (inactive)
2 | CN(Cc1ccc(C(C)(C)C)cc1)Cc1cccc2ccccc12 [Butenafine hydrochloride] (20 µM) | 1.12 | 1.04 | 0.979 | 0.838 | 1.11 (inactive) | 0.918 (inactive) | 0.96 (inactive) | 1.05 (inactive) | 1.01 (inactive) | 1.02 (inactive) | 0.992 (inactive) | 1.03 (inactive)
3 | CC(=O)N(O)CCCCCNC(=O)CCC(=O)N(O)CCCCCNC(=O)CCC(=O)N(O)CCCCCN [Deferoxamine mesylate] (20 µM) | 0.934 | 0.997 | 0.996 | 1.06 | 0.926 (inactive) | 1.04 (inactive) | 1.18 (inactive) | 0.952 (inactive) | 0.951 (inactive) | 0.996 (inactive) | 1.03 (inactive) | 1.29 (inactive)
4 | C[C@@H]1C[C@H]2[C@@H]3C[C@H](F)C4=CC(=O)C=C[C@]4(C)[C@@]3(Cl)[C@@H](O)C[C@]2(C)[C@H]1C(=O)COC(=O)C(C)(C)C [Clocortolone pivalate] (20 µM) | 1.06 | 1.03 | 1.04 | 0.992 | 1.04 (inactive) | 1.04 (inactive) | 1.08 (inactive) | 1.02 (inactive) | 0.999 (inactive) | 1.01 (inactive) | 0.997 (inactive) | 1.17 (inactive)
5 | COc1ccc(C(=O)c2ccccc2)c(O)c1 [Oxybenzone] (20 µM) | 0.901 | 0.808 | 0.963 | 0.984 | 0.962 (inactive) | 0.954 (inactive) | 1.03 (inactive) | 0.823 (inactive) | 1 (inactive) | 1.07 (inactive) | 1 (inactive) | 0.979 (inactive)
6 | CC(C(=O)O)c1ccc(CC2CCCC2=O)cc1 (stereo not given) [Loxoprofen] (20 µM) | 1.24 | 1.03 | 1.06 | 1.13 | 0.95 (inactive) | 1.05 (inactive) | 1 (inactive) | 1.02 (inactive) | 1.02 (inactive) | 0.981 (inactive) | 1.01 (inactive) | 0.997 (inactive)
7 | COc1cc2nc(N(C)CCCNC(=O)C3CCCO3)nc(N)c2cc1OC (stereo not given) [Alfuzosin hydrochloride] (20 µM) | 0.976 | 1.01 | 1.01 | 1.31 | 0.953 (inactive) | 1 (inactive) | 1.04 (inactive) | 0.976 (inactive) | 0.99 (inactive) | 1.01 (inactive) | 1.04 (inactive) | 1.04 (inactive)
8 | Cc1cccc(C)c1NC(=O)C1CCCCN1C (stereo not given) [Mepivacaine hydrochloride] (20 µM) | 1.21 | 1.02 | 1.08 | 0.946 | 0.905 (inactive) | 1.02 (inactive) | 1.06 (inactive) | 1 (inactive) | 0.977 (inactive) | 1 (inactive) | 1.01 (inactive) | 1.05 (inactive)
9 | NS(=O)(=O)c1cc2c(cc1Cl)NC(CC1CCCC1)NS2(=O)=O (stereo not given) [Cyclopenthiazide] (20 µM) | 1.33 | 1.03 | 0.98 | 0.993 | 1.01 (inactive) | 1.03 (inactive) | 1.04 (inactive) | 1.07 (inactive) | 1.01 (inactive) | 0.979 (inactive) | 0.996 (inactive) | 1.04 (inactive)
10 | CN(C)CCOC(C)(c1ccccc1)c1ccccn1 (stereo not given) [Doxylamine succinate] (20 µM) | 1.13 | 0.972 | 1.01 | 1.05 | 1.01 (inactive) | 0.943 (inactive) | 0.988 (inactive) | 1.01 (inactive) | 1.01 (inactive) | 0.924 (inactive) | 1 (inactive) | 0.891 (inactive)
11 | CC(=O)O[C@]1(C(C)=O)CC[C@H]2[C@@H]3C=C(Cl)C4=CC(=O)[C@@H]5C[C@@H]5[C@]4(C)[C@H]3CC[C@@]21C [Cyproterone acetate] (20 µM) | 1.17 | 0.908 | 0.894 | 0.639 | 0.982 (inactive) | 0.986 (inactive) | 0.938 (inactive) | 1.02 (inactive) | 1 (inactive) | 0.999 (inactive) | 0.996 (inactive) | 0.927 (inactive)
12 | O=C(O)Cc1ccccc1Nc1c(Cl)cccc1Cl [Diclofenac sodium] (20 µM) | 0.954 | 0.984 | 0.986 | 1.03 | 1.06 (inactive) | 0.699 (active) | 0.988 (inactive) | 1.02 (inactive) | 1 (inactive) | 1.01 (inactive) | 1 (inactive) | 0.989 (inactive)
13 | CC(C)C(=O)Nc1ccc([N+](=O)[O-])c(C(F)(F)F)c1 [Flutamide] (20 µM) | 0.955 | 1 | 0.938 | 1.32 | 1.02 (inactive) | 0.961 (inactive) | 1 (inactive) | 0.977 (inactive) | 1.01 (inactive) | 0.982 (inactive) | 0.981 (inactive) | 1.02 (inactive)
14 | CC1(C)S[C@@H]2[C@H](NC(=O)[C@H](N)c3ccccc3)C(=O)N2[C@H]1C(=O)O [Ampicillin sodium salt] (20 µM) | 0.00123 | 0.943 | 0.726 | 0.0281 | 1.2 (inactive) | 0.0126 (active) | 0.0802 (active) | 0.981 (inactive) | 1.02 (inactive) | 1.23 (inactive) | 1.18 (inactive) | 0.0719 (active)
15 | CCn1nc(C(=O)O)c(=O)c2cc3c(cc21)OCO3 [Cinoxacin] (20 µM) | 0.547 | 0.0392 | 0.544 | 1.06 | 0.506 (active) | 0.724 (active) | 1 (inactive) | 0.749 (inactive) | 1.06 (inactive) | 1.61 (active) | 1.01 (inactive) | 1 (inactive)
16 | CC(C)(C)C(=O)OCOC(=O)[C@@H]1N2C(=O)[C@@H](NC(=O)[C@H](N)c3ccccc3)[C@H]2SC1(C)C [Pivampicillin] (20 µM) | 0 | 0.949 | 0.986 | 0 | 1.04 (inactive) | 0.0632 (active) | 0.0656 (active) | 1.01 (inactive) | 1 (inactive) | 0.968 (inactive) | 0.976 (inactive) | 0.0585 (active)
17 | COc1ccc(C(=O)c2ccccc2O)c(O)c1 [Dioxybenzone] (20 µM) | 0.846 | 0.791 | 0.972 | 0.955 | 0.962 (inactive) | 1 (inactive) | 0.977 (inactive) | 0.86 (inactive) | 0.985 (inactive) | 1.07 (inactive) | 0.996 (inactive) | 0.937 (inactive)
18 | O=C(CCCCCCC(=O)Nc1ccccc1)NO [Vorinostat] (20 µM) | 0.808 | 1.07 | 0.974 | 1.04 | 1.17 (inactive) | 0.962 (inactive) | 1.05 (inactive) | 1.11 (inactive) | 0.99 (inactive) | 0.99 (inactive) | 0.967 (inactive) | 1.1 (inactive)
19 | CC(C[N+](C)(C)C)OC(N)=O (stereo not given) [Bethanechol chloride] (20 µM) | 0.85 | 0.962 | 0.937 | 0.707 | 0.98 (inactive) | 1.01 (inactive) | 1.01 (inactive) | 1.03 (inactive) | 1.01 (inactive) | 1 (inactive) | 1 (inactive) | 1.01 (inactive)
20 | C=C1C[C@H]2[C@@H]3C=C(C)C4=CC(=O)CC[C@]4(C)[C@H]3CC[C@]2(C)[C@@]1(OC(C)=O)C(C)=O [Melengestrol acetate] (20 µM) | 1.17 | 1.07 | 1.07 | 1.04 | 1.03 (inactive) | 1 (inactive) | 1.03 (inactive) | 1.02 (inactive) | 1 (inactive) | 1.02 (inactive) | 0.995 (inactive) | 1.05 (inactive)
21 | O=C(O)Cc1sc(-c2ccccc2)nc1-c1ccc(Cl)cc1 [Fentiazac] (20 µM) | 1.09 | 1.06 | 1.06 | 0.808 | 0.945 (inactive) | 0.999 (inactive) | 0.966 (inactive) | 1.04 (inactive) | 0.971 (inactive) | 0.966 (inactive) | 1.03 (inactive) | 1.06 (inactive)
22 | CCOC(N)=O [Urethane] (20 µM) | 0.952 | 1.05 | 1.04 | 1.08 | 1.03 (inactive) | 0.944 (inactive) | 0.961 (inactive) | 1.02 (inactive) | 1.05 (inactive) | 1.03 (inactive) | 1.03 (inactive) | 0.926 (inactive)
23 | O=C(NCCN1CCOCC1)c1ccc(Cl)cc1 [Moclobemide] (20 µM) | 1.03 | 0.993 | 0.971 | 1.21 | 1.06 (inactive) | 1.04 (inactive) | 1.03 (inactive) | 1 (inactive) | 1.01 (inactive) | 1.01 (inactive) | 0.987 (inactive) | 1.03 (inactive)
24 | C#C[C@]1(O)CC[C@H]2[C@@H]3CCc4cc(O)ccc4[C@H]3CC[C@@]21C [Ethinylestradiol] (20 µM) | 1.22 | 1.04 | 1.07 | 1.05 | 1.01 (inactive) | 1.01 (inactive) | 0.972 (inactive) | 1.05 (inactive) | 0.998 (inactive) | 1.01 (inactive) | 1.01 (inactive) | 0.936 (inactive)
25 | CC(=O)OCC(=O)[C@@]1(O)CC[C@H]2[C@@H]3CCC4=CC(=O)CC[C@]4(C)[C@H]3[C@@H](O)C[C@@]21C [Cortisol acetate] (20 µM) | 1.13 | 1.03 | 1.04 | 1 | 0.896 (inactive) | 0.975 (inactive) | 0.979 (inactive) | 0.987 (inactive) | 0.993 (inactive) | 0.97 (inactive) | 1.01 (inactive) | 0.953 (inactive)
